# LDHA block: blocks human lactate dehydrogenase A; P00338; purified LDHA, NADH/diaphorase-resazurin fluorescence; active compounds read low; activity change, % (values are at about 110 or 230 µM); hit rate 0.15% among 480,000; AID 1347041; in the data active = activity change below about -30%; inconclusive = mostly about -25% to -30%;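 also: plate controls were DMSO wells for no effect and wells without enzyme for full effect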
#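 Remaining NADH was detected by diaphorase (0.133 mg/mL) converting 37 µM resazurin to fluorescent resorufin, read at 0 and 20 minutes. The preceding 5-minute room-temperature reaction used 2 nM LDHA, 0.2 mM sodium pyruvate and 0.06 mM NADH at pH 7.4.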
# RORg inh: blocks mouse ROR gamma transcriptional activity; Drosophila S2 Gal4-RORgamma UAS-luciferase reporter, 20 h; hit rate 5.4% among 310,000; Potency, µM (top dose mostly 53.6 µM), for inactives: at the highest dose activity change, negative = inhibition, hits mostly inhibitors; P51450; also: potency is read from the fitted curve at half-maximal effect; nearly all actives have a fitted effect of over 60% in size
# Target sequence (P51450 whole entry, looked up, the tested form may be a part): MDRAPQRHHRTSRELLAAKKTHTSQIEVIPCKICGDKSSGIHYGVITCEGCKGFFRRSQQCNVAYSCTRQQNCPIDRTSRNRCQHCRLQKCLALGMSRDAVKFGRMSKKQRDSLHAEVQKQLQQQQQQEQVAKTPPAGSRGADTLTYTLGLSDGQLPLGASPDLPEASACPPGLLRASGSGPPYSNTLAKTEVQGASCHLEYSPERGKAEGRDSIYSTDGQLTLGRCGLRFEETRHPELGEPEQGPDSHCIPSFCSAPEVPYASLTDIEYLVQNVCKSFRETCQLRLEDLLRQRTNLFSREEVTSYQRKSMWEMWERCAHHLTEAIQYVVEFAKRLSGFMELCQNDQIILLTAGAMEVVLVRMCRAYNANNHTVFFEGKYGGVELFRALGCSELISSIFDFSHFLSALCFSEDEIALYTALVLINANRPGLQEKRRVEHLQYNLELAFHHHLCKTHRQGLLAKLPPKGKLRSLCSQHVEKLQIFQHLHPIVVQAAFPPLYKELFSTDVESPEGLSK
#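 ROR gamma transcriptional activity was tracked as Gal4-UAS luciferase output in stably transfected Drosophila Schneider cells, with compound added 1 hr before 700 uM copper sulfate induction and a 20 hr ambient-temperature incubation.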
# Gal4-VP16 FLuc: counter-screen for ROR gamma inhibitors: Gal4-VP16 reporter. Drosophila S2 Gal4-VP16 UAS-luciferase, luminescence, 20 h. Potency, µM (doses to about 53.6 µM), without a hit: at the highest dose activity, negative = inhibition, most hits filed as inhibitors. hit rate 3.5% among 310,000. AID 2546;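 also: Gal4-VP16 expression switched on by copper sulfate through the metallothionein promoter; potency is read from the fitted curve at half-maximal effect; nearly all actives have a fitted effect of over 50% in size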
# DT40 TDP1 CPT: growth inhibition of DT40 Tdp1-/-;hTDP1 cells with camptothecin (screen for TDP1 inhibitors) | chicken DT40 Tdp1-/-;hTDP1 cells + 20 nM CPT, ATP luminescence, 48 h | Potency, µM (highest dose often 46.2 µM), without a hit: at the highest dose activity change, negative = growth inhibition, hits mostly inhibitors | hit rate 12% among 420,000 | AID 686979; also: potency is read from the fitted curve at half-maximal effect; nearly all actives have a fitted effect of over 55% in size
#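 Chicken DT40 Tdp1-/- cells complemented with human TDP1, 400 cells/well, exposed to compounds plus 20 nM camptothecin for at least 48 h at 37 C; viability read as ATP content by CellTiter-Glo luminescence.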
# IL1B secr inh: inflammasome signaling inhibition, IL-1 beta readout; hit rate 4.7% among 360,000; activity change, % at 57.5 µM; THP-1 LPS/ATP IL-1B secretion, AlphaLISA, 16 h; active compounds read low; AID 743279; in the data active = activity change below about -50%; inconclusive = mostly about -30% to -49%
#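 Secreted IL-1B measured by AlphaLISA bead assay after 16 h compound exposure of THP-1 cells; compounds (final up to 57.5 uM) added 1 h before LPS (250 ng/mL) and ATP (1.25 mM) stimulation; lower signal means less secretion.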
# DT40 TDP1 no CPT: qHTS for Inhibitors of human tyrosyl-DNA phosphodiesterase 1 (TDP1): qHTS in cells in absence of CPT; DT40 Tdp1-/- hTDP1 cells, no CPT, ATP luminescence, 48 h; Potency, µM (doses to about 46.2 µM), for inactives: at the highest dose activity change, negative = growth inhibition, most hits filed as inhibitors; hit rate 15% among 420,000; also: potency is read from the fitted curve at half-maximal effect; nearly all actives have a fitted effect of over 55% in size
#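 Compound effects on proliferation are scored in DT40 Tdp1-/-;hTDP1 cells in the absence of CPT. ATP levels (CellTiter-Glo luminescence) are recorded after a ≥48 hr, 37 °C incubation.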
# * hit, by the source's call; ? = inconclusive; · = no result given; ! = not confirmed by another sample; [ ] = another dose, or the depositor's remark. Shown are actives, neighbours in structure and some others; about 18% of the full set was active somewhere. Unless noted, calls follow the shape of the dose curve; as a rule, active = well fitted curve in the direction sought with a large enough effect; inconclusive = small, poorly fitted or top-dose-only effect, or another doubt; inactive = no such curve, though single readings can be large; an effect the other way counts as inactive or inconclusive. Unless noted, % is scaled to controls: 0 for no effect and ±100 for the full control effect.
SMILES,LDHA block,RORg inh,Gal4-VP16 FLuc,DT40 TDP1 CPT,IL1B secr inh,DT40 TDP1 no CPT
Cc1ccc2nc(SCC(=O)O)nc(C)c2c1,-0.9,-9.6%,5.5%,9.6%,2.7,-1.6%
COc1cccc(CNC(=O)c2ccc(-n3c(C)cc4c3CCC(C)C4)cc2)c1 (stereo unspecified),0.4,·,·,?,·,?
Cc1ccc(C)c(N2CCN(C(=O)CC3Sc4ccccc4NC3=O)CC2)c1 (stereo unspecified),1.2,?,-3.2%,18.4µM*,-27.8,16.4µM*
Cc1ccc2nc(Nc3nc(C)cc(=O)[nH]3)nc(C)c2c1,8.8,·,·,·,·,·
Cc1ccc(S(=O)(=O)N2CCN(CC(=O)Nc3ccc(N4CCOCC4)cc3)CC2)cc1C,5.8,-5.9%[10 µM],2.8%,-11.3%,10.5,-0.9%
C=C1/C(=C\C=C2/CCC[C@]3(C)[C@@H]([C@H](C)CCCC(C)(C)O)CC[C@@H]23)C[C@@H](O)C[C@@H]1O,·,10µM*!,?,·,·,·
CC1O[C@@H](OC2C(COC3OC(CO)C(O)[C@H](O)C3O)OC(OC3CC[C@]4(C)C(CC[C@@]5(C)[C@@H]4CC=C4[C@@H]6CC(C)(C)CC[C@]6(CO)C(O)C[C@]45C)C3(C)C)C(O)C2O)C(O)C(O)C1O (stereo partly specified),2.4,·,·,13.0%,9.3,6.6%
OCc1nc2ccccc2n1CCCOc1ccc(Br)cc1,1.1,13.6%,-3.0%,16.4µM*,-11.0,18.4µM*
Cc1ccc2nc(/C(C#N)=C\c3ccc(Oc4ccc(C(F)(F)F)cc4[N+](=O)[O-])cc3)[nH]c2c1,-21.3,37.1%,-15.0%,?,1.2,10.3µM*
O=C(/C=C/c1cccc2ccccc12)Nc1ccc(Cl)cc1C(F)(F)F,3.2,·,·,·,·,·
CC(=O)Oc1cc(-c2coc3cc(OC(C)=O)c(OC(C)=O)c(OC(C)=O)c3c2=O)cc(OC(C)=O)c1OC(C)=O,·,-27.4%,-14.0%,?,·,?
CC(C)(C)c1ccc(CCC2OCC(CN3CCCCC3)O2)cc1 (stereo unspecified),0.2,·,·,·,·,·
COc1ccc2[nH]c3c(c2c1)CCN1C(=O)C(CC(=O)NCC24CC5CC(CC(C5)C2)C4)C[C@H](C(=O)N(C(C)C)C(C)C)[C@@]31C (stereo partly specified),3.9,·,·,?,-71.8*,?
Cc1cccc(NC(=O)CCN2CCN(C/C=C/c3ccccc3)CC2)c1,-1.3,0.4%,5.3%,?,-76.6*,20.6µM*
CC(C)Cn1c(N)c(C(=O)COC(=O)c2cc(C3CC3)nc3ccccc23)c(=O)n(C)c1=O,0.6,?,?,?,-3.9,20.6µM*
O=C(C1CCC1)N1CCc2cc(S(=O)(=O)Nc3ccc4c(c3)OCCO4)ccc21,-5.6,?,20µM*,11.6µM*,?,7.31µM*
CNS(=O)(=O)Cc1ccc(CNC(=O)NC(C)CO)cc1 (stereo unspecified),4.5,·,·,·,·,·
Cc1cc(NCC2CCCCC2)nc2ccccc12,-6.3,?,6.6%,?,-100.1*,23.1µM*
COC(=O)C(C)NC(=O)c1ccc(COC(C)=O)cc1 (stereo unspecified),-4.7,·,·,·,·,·
COc1cc(NC(=O)CCc2nc3cccnc3n2Cc2cccs2)cc(OC)c1OC,11.2,·,·,16.4µM*,·,16.4µM*
CCOC(=O)c1ccc(NS(=O)(=O)c2cc(Br)cc3c2N(C(C)=O)C(C)C3)cc1 (stereo unspecified),-1.6,·,·,9.2µM*,·,8.2µM*
Cc1ccc(-c2noc(-c3cc4cccc(O)c4oc3=O)n2)cc1,25.6,·,·,·,·,·
COc1ccc(-c2cc(-c3ccccc3)nc(NC(=O)CN3CCCCCC3)n2)cc1,-20.4,·,·,·,·,·
CC(C)CC(=O)NC(c1ccccc1Cl)c1c(O)ccc2ccccc12 (stereo unspecified),-0.7,-4.5%[10 µM],-12.9%,?,-68.4*,-112.2%
O=C(Nc1cccc(S(=O)(=O)N2CCCCC2)c1)Nc1ccc(Cl)cc1Cl,-2.6,7.1%[10 µM],?,?,-86.9*,?
SMILES,LDHA block,RORg inh,Gal4-VP16 FLuc,DT40 TDP1 CPT,IL1B secr inh,DT40 TDP1 no CPT
O=C(NNC(=O)C1CCOC1)c1cccc([N+](=O)[O-])c1 (stereo unspecified),-3.5,·,·,·,·,·
COc1ccc(N2C(=O)CC(Sc3nc(C)cc(C)n3)C2=O)cc1OC (stereo unspecified),-2.1,-2.6%[1.91 µM],?,-11.7%,16.6,12.8%
Cc1csc(N2CCCC2c2nc3cc(C(F)(F)F)ccc3n2CCOCCO)n1 (stereo unspecified),3.8,·,·,9.2µM*,-14.5,?
COc1cc(NS(=O)(=O)c2cc(-c3cnc(C4CC4)o3)ccc2C)cc(OC)c1,-2.9,·,·,·,·,·
Cc1c(C(=O)c2ccc[nH]2)oc2ccc(F)cc12,-1.2,·,·,·,·,·
CC(C)(C)OC(=O)N1CCC(c2c(C(=O)NCc3ccco3)cnn2-c2ccccc2)CC1,0.0,·,·,?,·,?
COc1ccc(CN2CCN(Cc3ccc(C(F)(F)F)cc3)CC2)cc1,-24.7,14.2%,3.4%,?,?,23.1µM*
COc1ccc(C(=O)N2CCOc3ccc(CN4CCN(c5ccccn5)CC4)cc3C2)o1,·,·,·,3.6%[9.04 µM],·,-21.9%
COc1ccc(/C=N\NC(=O)c2cc(O)c(O)c(O)c2)cc1COc1ccc(C(=O)OCC(C)C)cc1,5.1,-8.0%,-22.3%,?,57.7,20.6µM*
O=C1NN=C(c2ccc(Cl)cc2)CC1c1cccc(Cl)c1 (stereo unspecified),0.0,33.5%,-5.9%,29.1µM*,-13.6,16.4µM*
Cc1ccc(N2CCN(C(=O)c3cc(S(=O)(=O)N4CCCCC4)c[nH]3)CC2)c(C)c1,-0.1,·,·,16.4µM*,·,16.4µM*
Cc1ccccc1-c1nnn(CC(=O)Nc2ccc(Cl)c(S(=O)(=O)N3CCOCC3)c2)n1,6.1,·,·,·,·,·
Nc1cc(S(=O)(=O)c2ccc(N3CCCCC3)c(N)c2)ccc1N1CCCCC1,0.0,·,·,9.2µM*,40.0,11.6µM*
Cn1cnc([N+](=O)[O-])c1Sc1ccncn1,-9.3,·,·,-27.9%,-4.7,13µM*
CCS(=O)(=O)N1Cc2ccccc2CC1C(=O)Nc1nc2ccc(C)cc2s1 (stereo unspecified),-19.2,1.26µM*,?,?,0.0,?
COc1ccc(-n2c(-c3ccco3)nc3c(cnn3-c3ccc(C)cc3)c2=O)cc1,13.5,?,1.3%,11.6µM*,-7.1,11.6µM*
COc1ccc(COC(=O)c2cc(S(=O)(=O)N3CCCCC3)ccc2N2CCOCC2)cc1,-0.7,·,·,18.4µM*,-2.9,16.4µM*
COc1ccc(-c2cc(C(=O)N(C)Cc3cccc(OC)c3OC)c3ccccc3n2)cc1OC,1.3,15.4%,-4.8%,20.6µM*,-10.1,14.6µM*
O=C(C1CCN(S(=O)(=O)c2ccc3c(c2)OCCO3)CC1)N1CCc2ccccc21,-11.6,15.7%,0.8%,?,-6.9,20.6µM*
O=C(Nc1cc(C(F)(F)F)ccc1N1CCCCC1)c1cccc([N+](=O)[O-])c1,1.0,36.8%,-15.3%,?,-1.7,16.4µM*
Cc1ccccc1COC(=O)c1cc([N+](=O)[O-])ccc1N1CCOCC1,1.5,?,-1.9%,?,15.5,?
Cc1cccn2c(=O)c(/C=C(\C#N)C(=O)NC3CCS(=O)(=O)C3)c(Oc3ccccc3Cl)nc12 (stereo unspecified),-4.5,40.8%,0.7%,?,13.7,20.6µM*
CC(=O)Nc1cc(-c2cccc(F)c2)cn2c(-c3ccc(F)cc3)cnc12,0.8,·,·,?,6.5,23.1µM*
Cc1[nH]c2c(C)cccc2c1CN1CCC(CO)(Cc2ccccc2)CC1,-4.2,20.5%,-2.4%,?,-13.1,?

# From PubChem
